Source: PubChem BioAssay (National Center for Advancing Translational Sciences (NCATS))
CtBP-E1A blk = qHTS Assay for Inhibitors of the CtBP/E1A Interaction; 0.49% of 340,000 active; AlphaScreen GST-E1A/His-CtBP binding, 1536-well; stronger effect = lower value; activity change, % (concentration not given with the values); CtBP / adenovirus E1A interaction (AlphaScreen); in the data active = activity change below about -65%; inconclusive = mostly about -30% to -63%; note: % is set by controls: 0 for no effect and ±100 for the full control effect
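In 5 uL wells, 23 nL compound meets equimolar GST-E1A and His-CtBP (5X stock 125 nM each) for 2 h, 37 °C. Beads (5X, 50 ug/mL) then 1 h, 37 °C, dark.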
Gal4-VP16 FLuc = VP16 counterscreen qHTS for inhibitors of ROR gamma transcriptional activity | Drosophila S2 Gal4-VP16 UAS-luciferase, luminescence, 20 h | Potency, µM (titrated, usually from 53.6 µM), without a hit: at the highest dose activity, negative = inhibition, hits mostly inhibitors | 3.5% of 310,000 active;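 note: Gal4-VP16 expression switched on by copper sulfate through the metallothionein promoter; potency is the fitted concentration of half-maximal effect; % is set by controls: 0 for no effect and ±100 for the full control effect; nearly all actives have a fitted effect of over 50% in size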
MBNL1 CUG block = qHTS Assay for Inhibitors of MBNL1-poly(CUG) RNA binding; Muscleblind-like protein 1 (Homo sapiens), Q9NR56; TR-FRET MBNL1-His/biotin-(CUG)12 binding, 665/545 ratio; Potency, µM (highest dose often 57.5 µM), for inactives: at the top dose activity change, negative = inhibition, most hits filed as inhibitors; 0.036% of 280,000 active; AID 2675, 2010; active = well fitted inhibition curve with a large enough effect in the signal ratio, with a control signal flat, not every such curve was filed as active; inconclusive = small, poorly fitted or top-dose-only effect, or effect the other way, or a change in a side signal; inactive = no such curve, though single readings can be large or run the other way; the % refers to the signal ratio; note: potency is the fitted concentration of half-maximal effect; % is set by controls: 0 for no effect and ±100 for the full control effect
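MBNL1-His + Biotin-(CUG)12, cpd titration 92 nM–58 uM; Tb anti-His Ab 0.055 ng/ul, SA-XL665 5 nM (final); 60 min RT; ratiometric 665/545 nm, Ex 340 nm; normalized to buffer and full-complex controls.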
Six1-Eya2 blk = qHTS Assay for Inhibitors of the Six1/Eya2 Interaction; Homeobox protein SIX1 (Homo sapiens) + Protein phosphatase EYA2 (Homo sapiens), …; AlphaScreen GST-Six1/His-Eya2 binding, biochemical; stronger effect = lower value; activity change, % (no concentration beside the values); 0.56% of 360,000 active; in the data active = activity change below about -65%; inconclusive = mostly about -30% to -63%; note: % is set by controls: 0 for no effect and ±100 for the full control effect
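GST-Six1 + His-Eya2 (5X stock: 250/500 nM); Tris pH 8.0, 300 mM NaCl, 0.05% BSA, 0.02% Tween 20; GSH donor/Ni acceptor beads; 1 h 37 °C dark; AlphaScreen readout.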
CBFb RUNX1 block = qHTS Assay for Compounds Blocking the Interaction Between CBF-beta and RUNX1 for the Treatment of Acute Myeloid Leukemia | Potency, µM (highest dose often 59.8 µM), for the others: top-dose activity, negative = inhibition, most hits filed as inhibitors | AlphaScreen CBFb-His/RUNX1-biotin binding, biochemical | 230,000 tested, under 10 active | Runt-related transcription factor 1 (Homo sapiens) + Core-binding factor subunit beta … | AID 1477, 2009; note: % of control where 0% means no effect
Target sequence (Q01196 whole entry, looked up): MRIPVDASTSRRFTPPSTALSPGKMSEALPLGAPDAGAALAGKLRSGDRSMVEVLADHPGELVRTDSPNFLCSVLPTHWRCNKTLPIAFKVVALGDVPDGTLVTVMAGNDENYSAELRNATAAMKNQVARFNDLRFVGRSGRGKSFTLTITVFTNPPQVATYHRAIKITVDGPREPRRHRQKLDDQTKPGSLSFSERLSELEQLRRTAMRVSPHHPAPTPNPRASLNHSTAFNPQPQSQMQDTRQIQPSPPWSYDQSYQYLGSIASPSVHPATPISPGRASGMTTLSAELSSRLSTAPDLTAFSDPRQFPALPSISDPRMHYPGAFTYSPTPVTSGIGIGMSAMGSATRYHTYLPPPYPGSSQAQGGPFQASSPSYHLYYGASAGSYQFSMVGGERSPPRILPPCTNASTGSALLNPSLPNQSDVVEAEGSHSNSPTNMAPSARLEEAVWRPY
Target sequence (Q13951 whole entry, looked up): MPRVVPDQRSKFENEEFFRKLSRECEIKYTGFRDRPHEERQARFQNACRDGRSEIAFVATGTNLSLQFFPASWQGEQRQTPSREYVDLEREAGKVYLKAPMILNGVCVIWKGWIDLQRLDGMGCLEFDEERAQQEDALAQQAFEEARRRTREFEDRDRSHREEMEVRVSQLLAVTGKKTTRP
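Proteins preincubated together for 20 min at RT before compound addition; 15 min later, nickel and streptavidin beads were added and left 90 min prior to AlphaScreen measurement.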
RORg inh = qHTS for inhibitors of ROR gamma transcriptional activity | Nuclear receptor ROR-gamma (Mus musculus), P51450 | Drosophila S2 Gal4-RORgamma UAS-luciferase reporter, 20 h | Potency, µM (series often up to 53.6 µM), without a hit: top-dose activity change, negative = inhibition, actives largely listed as inhibitors | 5.4% of 310,000 active | AID 2551, 2010; note: potency is the fitted concentration of half-maximal effect; % is set by controls: 0 for no effect and ±100 for the full control effect; nearly all actives have a fitted effect of over 60% in size
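Using a luciferase readout, inhibitors were identified by reduced reporter activity in Drosophila cells coexpressing a copper-inducible Gal4–ROR gamma fusion and UAS-driven Photinus luciferase, incubated 20 hr after 700 uM copper sulfate.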
Active calls of the source: *; u = inconclusive; x = no result shown; [ ] = dose if it differs, or a comment. Sampled rows, rich in hits. Any-hit rate of the full collection: about 5.5%. Unless noted, calls come from the whole dose curve; as a rule, active = well fitted curve in the direction sought with a large enough effect; inconclusive = small, poorly fitted or top-dose-only effect, or another doubt; inactive = no such curve, though single readings can be large; an effect the other way counts as inactive or inconclusive.

SMILES	CtBP-E1A blk	Gal4-VP16 FLuc	MBNL1 CUG block	Six1-Eya2 blk	CBFb RUNX1 block	RORg inh
NC(=O)c1ccc(-n2nnnc2SCC(=O)Nc2ccc(F)cc2)cc1	-21	-2%	-2%	7	x	23%
COc1ccc(S(=O)(=O)N2CCN(CC(=O)NC(Cc3ccccc3)C(C)=O)CC2)cc1 (configuration not stated)	x	x	x	-4	x	x
CCN1CNC(=S)N(c2cccc(C)c2C)C1	15	u	-10%	5	-1%	11µM*
CCOC(=O)c1c(C)cc(O)c(C=O)c1O	x	u	x	x	12%	11µM*
CCNCc1nc2cc(Cl)ccc2c(=O)[nH]1	-23	16µM*	-7%	1	0%	6.3µM*
COC(=O)C1=C(C(=O)OC)[C@@H]2N(C)c3ccccc3[C@@]23C[C@@H](C(=O)OC)N(S(=O)(=O)c2ccc([N+](=O)[O-])cc2)C3=N1	x	x	x	x	-17%[13.1 µM]	x
O=C(O)c1ccc(N=NNc2cccc([N+](=O)[O-])c2)cc1	-14	-22%	u	-19	-4%	14%
O=C1C2C3C=CC(C3)C2C(=O)N1c1cccc2ccccc12 (configuration not stated)	4	-6%	6%	3	x	-10%
Oc1ccc(NCc2cccc(OCc3ccc(F)cc3)c2)cc1	x	u	u	1	-26%	10µM*
Cc1ccc(NC(=S)Nc2ccc(F)cc2)cc1C	-11	7.1µM*	-6%	0	x	7.1µM*
COc1ccccc1CNC(=O)C1CCC(=O)N1C(C)C (configuration not stated)	10	1%	-9%	-1	x	0%
CCN(CC)C(=O)c1[nH]cnc1C(=O)NCC(=O)OCc1ccccc1	6	2%	4%	1	x	-22%
Cc1ccc(C2c3[nH]c4ccccc4c3C[C@H]3C(=O)N(c4ccccc4C(=O)N4CCC[C@H]4C(=O)O)C(=O)N23)cc1 (some centres not stated)	-5	0%	1%	-7	x	u
S=c1[nH]nc(COc2ccccc2)n1/N=C/c1ccccc1Cl	22	13µM*	-4%	0	x	6.3µM*
O=C(CSc1nnc(NC(=O)c2ccc3c(c2)OCO3)s1)NCc1ccco1	-16	u	2%	9	-4%	13µM*
Cc1nn(CC(=O)NCCC2=CCCCC2)c(C)c1S(=O)(=O)N(C)C	0	x	x	7	x	x
CCOCCCNC(=S)Nc1cc(OCC)c(NC(=O)c2ccco2)cc1OCC	2	-4%	5%	-17	-7%	7.9µM*
CCOC(=O)c1cc2c(nc1NC(=S)NCc1ccccc1)CCCC2	0	3.5µM*	u	0	8%	6.3µM*
CC(=O)Nc1ccc(Cl)cc1C(=O)c1ccc[nH]1	1	x	x	1	x	x
O=C(CCl)Nc1cccc(S(=O)(=O)N2CCCCCC2)c1	3	u	-14%	-3	-7%	35µM*
COc1cc(/C=N/n2cc(-c3ccccc3)[nH]c2=S)cc(OC)c1O	x	-13%	10%	-8	-1%	u
COc1ccc(/C=C/C(=O)Nc2ccc3c(c2)CCC3)cc1OC	-19	4µM*	17%	-2	6%	u
COC(=O)CNC(c1ccccc1)c1cc(Br)ccc1NC(=O)CCN1CCOCC1 (configuration not stated)	x	14µM*	-9%	13	-4%	u
O=C(N/N=C/c1ccc(Cl)s1)c1ccccc1[N+](=O)[O-]	0	7.1µM*	u	-10	-1%	6.3µM*
COc1ccc(C(=O)Nc2ccccc2C(=O)N/N=C/c2ccccn2)cc1OC	0	3.2µM*	0%	0	-28%	1.3µM*
SMILES	CtBP-E1A blk	Gal4-VP16 FLuc	MBNL1 CUG block	Six1-Eya2 blk	CBFb RUNX1 block	RORg inh
CCOc1ccccc1C(=O)NCCNC(=O)c1ccccc1OCC	8	x	x	-22	x	x
COc1ccccc1/C=C/C=C(\C#N)C(=O)NC(C)c1ccccc1 (configuration not stated)	-10	4%	u	1	x	11%
FC(F)(F)c1cccc(Sc2cc(C(F)(F)F)nc(-c3ccccn3)n2)c1	-3	-6%	-9%	4	0%	15%
CCN=c1scc(-c2cccs2)n1/N=C/c1cc(OC)ccc1O	u	-12%	x	u	-14%	-13%[10 µM]
CCNC(=S)N/N=C/c1sccc1C	x	3.2µM*	8%	x	-1%	0.4µM*
COc1ccccc1/C=C/C=N/n1c(-c2cc(C)[nH]n2)n[nH]c1=S	-18	u	17%	4	2%	u
CN(O)/C=c1/ccc2c(n1)C(=O)C=CC=2	-96*	u	u	-93*	x	u
C[C@@H](c1ccccc1)N1C[C@H](COCc2ccccc2)Oc2cc(N3CCC[C@@H]3CO)ccc2S1(=O)=O	-5	x	x	-19	x	x
CCCC(=O)Nc1ccc(-c2nc3cc(C)c(C)cc3o2)cc1	4	u	2%	1	5%	1.3µM*
COc1ccc(/C=C/C(=O)Nc2ccccc2C(=O)N2CCCC2)cc1	-16	1%	9%	-2	-1%	1%
NNC(=O)c1cc2cc3ccccc3nc2s1	x	-11%	x	-2	20%	13µM*
Cc1cc(C(=O)COC(=O)c2ccccc2Br)c(C)n1CC1CCCO1 (configuration not stated)	-14	8.9µM*	-7%	-13	-8%	14µM*
NC(=O)c1nsc(C(=O)N(Cc2ccco2)C(C(=O)NCc2ccccc2)c2ccc(O)cc2)c1N (configuration not stated)	-1	3%	u	-12	x	u
Cn1c(SCc2ccc(F)cc2Cl)nc2ccccc2c1=O	-10	x	x	9	x	x
Cc1ccc(Cl)cc1-n1ncc2c(NNC(=O)c3ccco3)ncnc21	4	-2%	4%	-4	-2%	u
COC(=O)C1=C(C)N(Cc2ccccc2)C(=NCC(C)C)N[C@H]1c1ccc(Br)cc1	x	7.1µM*	6%	x	x	1.8µM*
Cc1ccc(C(=O)OC/C(O)=C(\C#N)c2nc3ccccc3[nH]2)cc1S(=O)(=O)N1CCOCC1	5	u	11%	-20	-2%	u
COc1ccc(-c2cc(C(F)(F)F)nc(N3CCN(C)CC3)n2)cc1	-15	-11%	0%	-23	3%	0%
